Among the data in PubChem BioAssay AID652257 (The Scripps Research Institute Molecular Screening Center, 2013) are inhibition values, retold here.

Screen size: about 370,000 compounds; about 4,800 (1.3%) were called active.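 How the source made its calls: active means inhibition above about 21% made by adding two undisclosed values (limit read from the data); inactive means the rest.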 What follows is part of a selection rich in actives, with near analogues and random picks from the rest.

Chain of Protein arginine N-methyltransferase 1 (Homo sapiens) (Q99873 whole entry, looked up): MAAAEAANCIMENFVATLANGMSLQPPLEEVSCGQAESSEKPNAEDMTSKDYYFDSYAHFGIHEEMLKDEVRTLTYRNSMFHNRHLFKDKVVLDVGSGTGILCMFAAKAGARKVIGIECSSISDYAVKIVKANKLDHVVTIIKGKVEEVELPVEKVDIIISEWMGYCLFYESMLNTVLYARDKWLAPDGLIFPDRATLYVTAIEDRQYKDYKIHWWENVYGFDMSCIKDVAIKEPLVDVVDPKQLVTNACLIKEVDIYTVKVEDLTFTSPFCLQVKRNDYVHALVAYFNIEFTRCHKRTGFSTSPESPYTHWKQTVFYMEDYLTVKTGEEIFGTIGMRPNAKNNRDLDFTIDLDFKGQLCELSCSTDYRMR

The experiment has as its target Protein arginine N-methyltransferase 1 (Homo sapiens) (UniProt Q99873). In words: PRMT1 methyltransferase inhibitors, primary screen, biochemical, fluorescence polarization (AID 652257). As to conditions: recombinant PRMT1, activity-based probe fluorescence polarization; at 2.79 µM; hits give high values.
A word on the inhibition: it is the drop in the measured response relative to a control, in per cent. For `COc1ccccc1C(=O)NC1CCCCN(C(C)C)C1=O` (stereo unspecified), the inhibition is 2.65% (inactive).

`O=C(NC1CCCC1)C1CSCCS(=O)(=O)N1Cc1ccccc1` (stereo unspecified): the inhibition was -0.44% (inactive).

Take `COC(=O)C[C@@H]1CC[C@H]2[C@@H](COc3ccc(NS(=O)(=O)CC(F)(F)F)cc3C(=O)N2C)O1`: the inhibition is 4.04% (inactive).

With `COc1ccc(N2C(=O)C(O)C2c2ccc(C)cc2)cc1` (stereo unspecified), the inhibition is 3.23% (inactive).

As to `C=CCN1C(=O)[C@@H](CC(=O)NCC2CCCCC2)[C@]2(C(=O)OC)CCCCC=C12`, the inhibition was -0.92% (inactive).

For `CN(C(=O)CN1CCN(c2cc(-c3ccc(OCc4ccccc4)cc3)ncn2)CC1)c1ccccc1`, the inhibition is -1.91% (inactive).

Turning to `COc1ccccc1NC(=O)/C=C/C(N)=O`, the inhibition was 62.4% (active).

`CC(C)OC(=O)c1cc(NC(=O)C2C3CCC(O3)C2C(=O)O)cc(C(=O)OC(C)C)c1` (stereo unspecified): the inhibition is -2.71% (inactive).

`CN1CCCc2nc(-c3ccccc3)ccc21`: the inhibition was -1.81% (inactive).

With `CCOc1ccc(NC(=O)CSc2nc3c(c(=O)n2-c2ccccc2OC)SCC3)cc1`, the inhibition is 5.66% (inactive).

With `O=C1CC[C@@]23CCCN2C(=O)CCC[C@H]3[C@H]1Cc1ccccc1`, the inhibition is 2.04% (inactive).

As to `Cc1ccc(Cn2cc(CN3[C@@H](C)COc4cc(Br)ccc4S3(=O)=O)nn2)cc1`, the inhibition is 0.27% (inactive).

Turning to `COC(=O)[C@]12C[C@H](CC(=O)NCc3ccccc3)C(=O)N(Cc3ccccc3)C1=C[C@H](COCc1ccccc1)O[C@@H]2C`, the inhibition is 1.65% (inactive).

As for `COc1ccccc1C1C(C#N)=C(N)Oc2c1c(-c1ccccc1)nn2-c1ccccc1` (stereo unspecified), the inhibition is 5.44% (inactive).

Take `O=C(NC(Cc1ccccc1)C(=O)O)/C(=C\c1ccccc1)NC(=O)c1ccco1` (stereo unspecified): the inhibition is -0.14% (inactive).

Turning to `COCCCNC(=O)C[C@H]1C[C@@]2(C(=O)OC)C(=C[C@H](C(C)(C)C)O[C@@H]2C)N(Cc2ccc(Cl)cc2Cl)C1=O`, the inhibition was 4.84% (inactive).

With `CC(=NC1CCN(Cc2ccccc2)CC1)c1c(O)[nH]c(=O)[nH]c1=O`, the inhibition was 1.82% (inactive).

Regarding `Cc1ccc(CNC(=O)CCS(=O)(=O)c2ccc3c(c2)CC(C)N3C(=O)C2CC2)o1` (stereo unspecified), the inhibition was 35.6% (active).

For the molecule `CN(CCOc1ccccc1)C(=O)c1cc(-c2ccco2)nc2ccccc12`, the inhibition is 29.2% (active).

As to `C[C@H]1CCC/C=C/C(=O)c2c(O)cc(O)cc2CC(=O)O1`, the inhibition was 7.7% (inactive).

As to `C=CCN1C(C(=O)OC)CN(Cc2cn(Cc3ccccc3)nn2)CCS1(=O)=O` (stereo unspecified), the inhibition is -1.05% (inactive).

Consider `COc1ccc(/C=C2\CC3(OC(C)=O)CCCN2C3)cc1` (stereo unspecified), for which the inhibition was 1.73% (inactive).

For `Cc1ccccc1-n1c(SCC(=O)Nc2cccc3ccccc23)nc(O)cc1=O`, the inhibition was 27.6% (active).

Take `CCOc1cc(C2/C(=C(/O)c3ccc(S(=O)(=O)N4CCCCC4)cc3)C(=O)C(=O)N2CCOC)ccc1O` (stereo unspecified): the inhibition is 28.9% (active).

Turning to `Cc1cc2nc(-c3ccco3)c(Cc3cccc(F)c3)n2c(C)c1Br`, the inhibition was 36.5% (active).

For the molecule `O=C(CCNC(=O)c1ccccc1)NN=Cc1ccc(Br)o1`, the inhibition was 24.6% (active).

With `COc1ccc(C(=O)CSc2nnc(-c3cnccn3)n2-c2ccc(C)cc2)cc1`, the inhibition is -1.24% (inactive).

Regarding `CN(C)C(CNC(=O)CCCOc1ccccc1)c1ccco1` (stereo unspecified), the inhibition was -0.86% (inactive).

For the molecule `CC(C)[C@@H](C)/C=C/[C@@H](C)[C@H]1CC[C@@H]2[C@]1(C)CCC1[C@]23C=C[C@]2(C[C@@H](O)CC[C@]12C)N(c1ccc([N+](=O)[O-])cn1)O3` (stereo partly specified), the inhibition was 1.5% (inactive).

For the molecule `COc1ccc2c(c1)CN1CN(CCc3ccccc3)S(=O)(=O)CC21` (stereo unspecified), the inhibition is -7.45% (inactive).

Consider `O=C(Nc1cc(C(F)(F)F)ccc1Cl)c1cc2nc3c(c(C(F)(F)F)n2n1)CCCC3`, for which the inhibition is -0.92% (inactive).

On to `Cc1cc(S(=O)(=O)NC2CCCC2)ccc1-n1cnnn1`, for which the inhibition is 3.87% (inactive).

Regarding `CN[C@H]1C[C@H]2c3[nH]c4c(-c5ccccc5)cccc4c3CCN2C(=O)[C@H]1[C@H](C)O`, the inhibition was 6.14% (inactive).

In the case of `CCC(c1nnnn1Cc1ccco1)N(CCc1ccccc1)Cc1cc2ccc(OC)cc2[nH]c1=O` (stereo unspecified), the inhibition is 44.2% (active).

With `Cc1cc(=O)[nH]c(SCC(=O)Nc2ccc(F)cc2F)n1`, the inhibition is -0.33% (inactive).

In the case of `CC1CCN(c2ccc(C(=O)O)cc2NS(=O)(=O)c2ccc(Br)s2)CC1`, the inhibition was -1.42% (inactive).

On to `O=C(C1=C(O)C(=O)N(c2ncccn2)C1c1cccs1)c1ccco1` (stereo unspecified), for which the inhibition was -1.95% (inactive).

`COc1ccc(-n2c(COc3ccccc3)nnc2SCC(=O)Nc2ccc3c(c2)OCO3)cc1`: the inhibition is 0.3% (inactive).

In the case of `Cc1cc(C)c(/C=C2\C(=O)Nc3ccccc32)[nH]1`, the inhibition was 64.8% (active).

As for `CCc1c(O)nc(SCC(=O)Nc2ccccc2)n(C(C)CC)c1=O` (stereo unspecified), the inhibition was 17% (inactive).

As to `CN(CC(=O)Nc1ccc(C(N)=O)cc1)S(=O)(=O)c1ccc2c(c1)OCCO2`, the inhibition was -3.91% (inactive).

With `CCCCC(=O)NC(c1ccc(OC)c(OC)c1)c1ccc2cccnc2c1O` (stereo unspecified), the inhibition was -1.04% (inactive).

Turning to `C1CC1Cc1noc(CN2CCN(CC3CC3)CC2)n1`, the inhibition is -0.03% (inactive).

In the case of `Cc1cc(C(=O)Nc2ccc(C)c(S(=O)(=O)N3CCOCC3)c2)c2ccccc2n1`, the inhibition is 0.88% (inactive).

On to `O=c1/c(=C/c2ccc(CNS(=O)(=O)c3ccccc3)o2)sc2n1CCN=2`, for which the inhibition is 42.5% (active).

Regarding `Oc1ccc2ccc3cccc[n+]3c2c1`, the inhibition is 187% (active).

As to `C=CCN(Cc1ccc2c(c1)OCO2)C(C#CC1CC1)C(C)(C)C` (stereo unspecified), the inhibition is 1.88% (inactive).

Regarding `CC(=O)Nc1cccc(-c2cc(NC=O)c3ncc(-c4ccc(F)c(Cl)c4)n3c2)c1`, the inhibition is 2.68% (inactive).

`O=C(CSc1cccc[n+]1[O-])NCCCc1ccccc1`: the inhibition is -1.06% (inactive).

With `O=C(CCN1C(=O)c2ccccc2C1=O)NCCCn1ccnc1`, the inhibition is 1.79% (inactive).

Take `CCn1c(=S)[nH]c2sc3c(c2c1=O)CCCCC3`: the inhibition is -0.49% (inactive).

Regarding `O=S(=O)(NC1CC1)c1ccc(F)c(F)c1`, the inhibition is 0.17% (inactive).

`COc1ccc(C(=O)OCCN2CCN(C3CN(Cc4cn(Cc5ccccc5F)nn4)S(=O)(=O)C3)CC2)cc1OC` (stereo unspecified): the inhibition is -2.53% (inactive).

For `S=c1ccc2ccccc2[nH]1`, the inhibition was 41.1% (active).

With `O=C(Nc1cccc(Cl)c1)OC1CC2CC1[C@H]1CCCCN1[C@H]2Cc1ccccc1` (stereo partly specified), the inhibition is 1.47% (inactive).

In the case of `O=C(NCc1cccs1)C1CCCN(S(=O)(=O)c2ccc([N+](=O)[O-])cc2)C1` (stereo unspecified), the inhibition is 0.46% (inactive).

`COc1ccccc1CCNC(=O)C1CCN(c2nc(C)cc(C)n2)CC1`: the inhibition is 1.67% (inactive).

Regarding `Cc1ccccc1CN1CCCCC(NC(=O)c2cccc(C#N)c2)C1=O` (stereo unspecified), the inhibition was 1.34% (inactive).

As for `Cc1c(NS(=O)(=O)c2cc(C(=O)NCCc3ccc(F)cc3)cc(Cl)c2Cl)c(=O)n(-c2ccccc2)n1C`, the inhibition was -3.45% (inactive).

Consider `O=C(NCCOc1cccnc1)c1ccc(OC2CCN(Cc3ccccn3)CC2)cc1`, for which the inhibition was 3.52% (inactive).

For `COc1ccc([N+](=O)[O-])cc1NC(=O)COC(=O)/C=C/c1ccco1`, the inhibition is 5.77% (inactive).

Regarding `CCc1cccc2c3c([nH]c12)C(CC)(CC(=O)O)OCC3` (stereo unspecified), the inhibition was 1.16% (inactive).

As for `Cc1cc(C)nc(NC(=S)N2CCN(c3ccc(C(F)(F)F)cn3)CC2)c1`, the inhibition was 7.93% (inactive).

As for `C[n+]1ccc(/C=C/c2c[nH]c3ccccc23)cc1`, the inhibition was 4.53% (inactive).

With `CNC(=S)NNC(=O)c1ccc(N(C)C)cc1`, the inhibition is -0.78% (inactive).

Turning to `CCN1CCN(C(=O)N[C@@H](C(=O)N[C@@H]2C(=O)N3C(C(=O)O)=C(CSc4nnnn4C)CS[C@H]23)c2ccc(O)cc2)C(=O)C1=O`, the inhibition was 28.5% (active).

As to `Cc1ccc(NC(=O)c2cc(-c3ccc(C)o3)nc3ccccc23)nc1`, the inhibition was 47.4% (active).

Turning to `O=S(=O)(c1ccc(Sc2nnc3ccccn23)nc1)N1CCOCC1`, the inhibition is 65.8% (active).

Take `c1ccc(CSc2ncnc3c2sc2nc(N4CCOCC4)c4c(c23)CCCC4)cc1`: the inhibition is -1.26% (inactive).

Consider `C[C@H]1CN([C@@H](C)CO)S(=O)(=O)c2ccc(Br)cc2O[C@H]1CN(C)C(=O)c1cnccn1`, for which the inhibition is -6.2% (inactive).

Turning to `CCC(=O)Nc1ccc2c(c1)C(=O)N(C)[C@H]1CC[C@H](CC(=O)NCCOC)O[C@@H]1CO2`, the inhibition is 5.57% (inactive).

As for `COC(=O)CNC(c1ccccc1Cl)c1cc(Br)ccc1NC(=O)CCN1CCOCC1` (stereo unspecified), the inhibition was 21.5% (active).

For `COc1ccc(C#CCNCc2ccc(OC)cc2OC)cc1`, the inhibition is 0.44% (inactive).

Turning to `Cc1ccccc1-c1nc(CS(=O)(=O)CC(=O)NC(C)c2ccccc2)c(C)o1` (stereo unspecified), the inhibition was -4.8% (inactive).

As for `NC(=O)c1ccc(NC(=O)COC(=O)c2c3c(nc4ccccc24)/C(=C\c2ccc4c(c2)OCO4)CCC3)cc1`, the inhibition was 141% (active).

Regarding `CCCNC(=O)NCc1ccc(N2CCCC2=O)cc1`, the inhibition was 0.33% (inactive).

For the molecule `O=C(COC(=O)c1ccccc1SCC(=O)N1CCCC1)Nc1ccccc1OC(F)F`, the inhibition is 2.04% (inactive).

As to `COc1ccccc1-n1c(SCC(=O)Nc2ccc(Cl)cc2)nc(O)c(Cc2ccccc2)c1=O`, the inhibition was 34.5% (active).

On to `O=C(COC(=O)Cn1cnc2ccccc21)Nc1cccc2c1C(=O)c1ccccc1C2=O`, for which the inhibition was 26.1% (active).

Regarding `Cc1ccc(NC2(C#N)C(=O)Nc3ccccc32)cc1` (stereo unspecified), the inhibition was -2.14% (inactive).

For the molecule `O=C(NC(=S)N1CCN(Cc2ccccc2)CC1)c1ccccc1`, the inhibition is 0.22% (inactive).

As to `CCCCCN1CCCCC(NC(=O)C(C)CCC)C1=O` (stereo unspecified), the inhibition is 3.28% (inactive).

For `CCOC(=O)C(Sc1ncc(C#N)c(N)n1)C(C)C` (stereo unspecified), the inhibition was 33.5% (active).

In the case of `C=CCN1C(=O)[C@@H](CC(=O)N2CCN(C(=O)OCC)CC2)[C@]2(C(=O)OCC)CCCCC/C=C/12`, the inhibition is 2.76% (inactive).

In the case of `Cc1nnc(SCC(=O)NC2CCCC2)s1`, the inhibition is -0.7% (inactive).

Turning to `CCOC(=O)N1CCN(C(c2cccnc2)c2ccc3cccnc3c2O)CC1` (stereo unspecified), the inhibition was 26.1% (active).

Take `COC(=O)N1Cc2ccnnc2CC1c1ccccc1Br` (stereo unspecified): the inhibition was -1.59% (inactive).

With `COc1cccc(NC(=O)CSc2nccn(-c3ccc4c(c3)OCCO4)c2=O)c1`, the inhibition was 29.1% (active).

With `CC(=O)Oc1ccc(N(C(C)=O)S(=O)(=O)c2ccc3ccccc3c2)cc1Br`, the inhibition was -3.71% (inactive).

For `C[C@@H]1CN([C@@H](C)CO)C(=O)c2cccc(NC(=O)Nc3cccc4ccccc34)c2O[C@H]1CN(C)S(=O)(=O)c1ccccc1F`, the inhibition was -7.41% (inactive).

On to `COc1cc(NC(=S)N2CCCC(C)C2)cc(OC)c1OC` (stereo unspecified), for which the inhibition is 5.72% (inactive).
